According to ChEMBL document CHEMBL3988442, “University of Dundee, Small-Polar-MMV Screening Library” (2021):
Out of some 48,000 compounds screened, about 13,000 (27%) showed an effect of 50% or more. The list shows a part of the results.

System: Wolbachia pipientis
Test: Anti-Wolbachia Cell-Based Screen
Format: functional
Parameters: scale not given: in the data most compounds retested in dose-response had high values
Conditions: 5 µM

Compound | Percent Effect
O=C(NCC1CC1)C1CN(Cc2ccncc2)Cc2ccnn2C1.O=C(O)C(F)(F)F.O=C(O)C(F)(F)F.O=C(O)C(F)(F)F (stereo not given) | 99.23%
CC(C)n1cc(S(=O)(=O)NCCc2nnc3ccccn23)cn1 | -12.48%
CC(C)C(=O)NCCNC(=O)C12CCC(=O)N1c1cc(Cl)ccc1S2 (stereo not given) | -7.313%
COc1cccc(CN2CCc3nc(C(=O)NCC(C)C)sc3CC2)c1.O=C(O)C(F)(F)F | 3.655%
Cn1cc(CN2CCCC(CCc3ccc(F)cc3F)C2)cn1 (stereo not given) | 13.59%
Cc1nn(CC(C)C)c(N(C)C)c1CNCc1cccnc1N(C)C | -5.662%
CC(=O)N1CCC(n2nccc2-c2cnc(N(C)CCO)nc2)CC1 | 107.1%
COC(=O)c1ccc(Cl)c(NS(=O)(=O)c2cn(C)cn2)c1 | 1.86%
Cc1nn(C)cc1C(=O)N1CCC(CSc2ccccc2)C1 (stereo not given) | -5%
CC(=O)NCC(=O)N1Cc2ccnn2CC(COCCN(C)C)C1 (stereo not given) | -1.622%
COCC1CN(S(=O)(=O)N(C)C)Cc2ncn(CC3CC3)c21.O=C(O)C(F)(F)F (stereo not given) | 108.7%
CN1C[C@@H](F)[C@@H](OCc2nc3ccccc3n2C)C1 | 6.816%
CC(O)CN1CCN(C(=O)c2cnn(-c3ccccc3F)c2)CC1 (stereo not given) | -7.908%
O=C1CCC2(CCCN(C(=O)c3ccco3)CC2)N1 (stereo not given) | -12.15%
CCC(C)N(C)S(=O)(=O)c1ccc(CCNC(C)=O)s1 (stereo not given) | 12.12%
c1cnnc(N2CCCC2CNCc2noc(C3CC3)n2)c1 (stereo not given) | 124.8%
CN(Cc1ccccc1)CC(O)Cn1cnc2c(cnn2C)c1=O (stereo not given) | -10.76%
NCCO[C@H]1C[C@@H](O)C12CCN(C(=O)CCOc1ccccc1)CC2 | -12.3%
Cc1nc(C2CCCN2CC(=O)N(Cc2ccsc2)C2CC2)no1 (stereo not given) | -3.982%
COc1ccc2c(c1)c(-c1nc(C)ncc1CN)cn2C | 104.6%
COCC1N(C(=O)c2ccco2)[C@H]2CC[C@]1(O)CC2 (stereo not given in full) | 106.6%
COC(=O)c1ccoc1CN(C1CC1)C1CCS(=O)(=O)C1 (stereo not given) | 104.7%
NC(=O)CN1CCCC(C(=O)N2CCC(Oc3ncccn3)CC2)C1 (stereo not given) | -4.684%
COc1cc(C(=O)NC(C)C)nc2c(C)cc(F)cc12 | 104.7%
CCc1nccn1CCC(=O)N1CCOC(c2ccc(F)cc2)C1 (stereo not given) | 5.391%

Compound | Percent Effect
O=C(O)C(F)(F)F.c1csc(CN2CCc3onc(Cn4cccc4)c3C2)c1 | -13.64%
CC(C)CNC(=O)N1CCC2(CCCO2)C1 (stereo not given) | 14.05%
O=C1CC[C@@H](C(=O)N2CCc3[nH]nc(COc4cccc(Cl)c4)c3C2)N1 | 3.497%
CC(C)CC(C#N)NC(=O)COC1CCCCC1 (stereo not given) | -4.996%
Cc1ccc(F)cc1S(=O)(=O)Nc1ccc2c(C(=O)O)c[nH]c2c1 | 88.84%
COc1ccc(CNCc2ccnc(N3CCOCC3)c2)cc1OC | -3.598%
Cc1ccc(-c2ccnc(NC(C)c3c(C)n[nH]c3C)n2)c(C)n1 (stereo not given) | 5.666%
N#Cc1cn(CCCN2CCc3ccccc32)c(=O)[nH]c1=O | 7.257%
COc1ccc(OC)c(C(=O)N(C)Cc2ncc(C)c(OC)c2C)c1 | -4.561%
CCN1CCC2(C=C(C(=O)N(C)C)c3ccccc32)CC1.O=C(O)C(F)(F)F | 130.6%
CNS(=O)(=O)Cc1ccc(CNC(=O)c2cccc(C)n2)cc1 | 2.12%
COCCS(=O)(=O)NC(C)c1cccc(-n2cccn2)c1 (stereo not given) | 2.381%
CCc1c(C(=O)N2CCC3(CCCN(CCO)C3=O)C2)csc1C (stereo not given) | 7.73%
CN(C)c1cc(C(=O)NC2(c3cccc(F)c3)CCOCC2)ccn1 | -10.5%
Cc1cc2cc(CNC(=O)c3cnn4c3OCCC4)ccc2[nH]1 | 3.624%
Oc1cccc(CN2CCN(c3nccc(CCC(F)(F)F)n3)CC2)c1 | 0.5395%
Cc1ccc(S(=O)(=O)N(C)CC(N)=O)c(Cl)c1 | 2.18%
Cc1ccc(CN2CCCn3c(nc(Cn4cncn4)cc3=O)C2)s1 | -3.936%
O=C(NCc1cccnc1)c1nc2c(s1)CCCN2C(=O)C1CC1.O=C(O)C(F)(F)F | 105.9%
O=C(C1CC1)N1CCC(C(=O)N2CCC(c3ccc(F)cc3)C2)CC1 (stereo not given) | -1.259%
CS(=O)(=O)CCC(=O)N1CCC(c2cccc(F)c2)C1 (stereo not given) | -0.1646%
CC(C)C(=O)NCCNC(=O)C(C)OCC(F)(F)F (stereo not given) | 2.033%
O=C1OCCC1N1CCN(c2cnccn2)CC1 (stereo not given) | -13.03%
Cc1cccc2c(CCNC(=O)NCCC[S+](C)[O-])c[nH]c12 (stereo not given) | 21.8%
CN(CC1CCC1)C(=O)Nc1cccnc1-n1cncn1 | -2.5%

Compound | Percent Effect
Cc1cnn(C2CN(CC(=O)N(C)Cc3ccc(C)o3)C2)c1 | -130.6%
COCCN(Cc1ccoc1)C(=O)c1cccnc1SC | 9.468%
CN1CC(C(=O)NCCc2ccc(F)c(Br)c2)CC1=O (stereo not given) | 95.91%
CCc1nnc2n1CCN(Cc1csc(-c3ccccc3F)n1)C2 | -7.505%
Cc1ccsc1CNC(=O)CCc1c(C)nc2cc(O)nn2c1C | 106.8%
Cc1ccc(N2CCC3(CCC(=O)N3Cc3ccncc3)CC2)nn1.O=C(O)C(F)(F)F | 117.9%
Cc1nnc(N2CCCC(C(=O)c3cccc(Cl)c3)C2)o1 (stereo not given) | -20.06%
CCc1cc(O)nc(C2CCCN2C(=O)COC)n1 (stereo not given) | 126%
Cn1cc(N2CCC(NC(=O)c3c(F)cccc3F)C2=O)cn1 (stereo not given) | -6.231%
O=C(Cc1c[nH]c(=O)[nH]c1=O)N1CCCCC1CCc1cccc(O)c1 (stereo not given) | 2.49%
COCc1nccc(C2CCCN(Cc3ccc(C#N)cc3F)C2)n1 (stereo not given) | 7.365%
CCN1CCC(N2C[C@H]3OC(=O)N(CCc4cccc(Cl)c4)[C@H]3C2)CC1 | -15.6%
CC(NC(=O)c1ccoc1)c1ccc2c(c1)CCC(=O)N2 (stereo not given) | 97.13%
CC(C)c1nnc(NC(=O)Cc2csc(-c3nnc[nH]3)n2)s1 | 3.837%
COCCCN1CCC(CNc2nccc(-c3cnn(C)c3)n2)C1 (stereo not given) | 0.7819%
CN(Cc1c(F)cccc1Cl)C(=O)Nc1cnn(CC(N)=O)c1 | -4.374%
OC(CN(Cc1ccccc1)Cc1ccncc1)c1cccs1 (stereo not given) | 13.62%
CN1CC(C(=O)NCc2ccc(Br)cc2F)CC1=O (stereo not given) | 97.3%
O=C1NCCCC1NC(=O)C1(c2cccc(Cl)c2)CCC1 (stereo not given) | -14.19%
Cc1cnn(CC2CCN(CC(O)c3ccccc3)CC2)c1 (stereo not given) | 3.63%
CN1CCOC(c2cncc(CCC(=O)N(C)C)n2)C1 (stereo not given) | 119.8%
Cc1cnn(C2CCCN(C(=O)c3cc(-c4cccs4)n[nH]3)C2)c1 (stereo not given) | -22.99%
Cc1ccc(OCC(=O)N2CCCC(n3nc(C)nc3C)C2)cc1 (stereo not given) | 110.7%
O=C(CCn1cncn1)NCC1CCOC1 (stereo not given) | 0.0368%
O=C(CC1CC1)N[C@@H]1CN(Cc2ccco2)C[C@@H]2CCCO[C@@H]21.O=C(O)C(F)(F)F | -7.613%

Compound | Percent Effect
O=c1c2cnc(N3CCOCC3)nc2ccn1-c1ccccc1 | 4.201%
C[C@@H]1C[C@H]2CN(C(=O)C3=CCCC3)C[C@H]2O1 | -41.87%
COc1cccc(CNc2cc(C)nc(-c3ccncc3)n2)c1OC | -14.13%
CN(CCc1cccs1)C(=O)Nc1ccc2c(c1)C(=O)N(C)CC2 | -32.58%
CCOC(=O)C(C)NC(=O)CCSc1ccc(F)cc1 (stereo not given) | 5.779%
Cc1ccc(CN2CC3(CCNCC3)CCC2=O)c(F)c1F | -4.713%
CCc1nnsc1C(=O)N(C)Cc1ccc(C)o1 | 0.8104%
N#Cc1ccccc1OCCN1CCCCC1C(=O)N1CCOCC1 (stereo not given) | 9.052%
Cc1ccc(N2CCCN(C(=O)CCc3nccs3)CC2)nn1 | 105.9%
Cc1ccc(CN(C)Cc2cnc(N3CCOCC3)s2)o1 | 116.2%
CCn1nc2c(cc1=O)CN(Cc1nnc(C3CC3)o1)CC2 | 14.78%
Cn1cnnc1CNC(=O)Nc1ccc(OC2CCC2)c(F)c1 | 19.99%
COc1ccc(C(=O)N2CCN(CCO)CC2)c(F)c1 | 102.7%
CNc1ncc(-c2ccnn2C2CCN(C(C)=O)CC2)cn1 | 109.9%
CN(C(=O)CN(Cc1cccc(O)c1)C1CCC(O)CC1)C1CC1 (stereo not given) | 2.382%
O=C(c1cc(C2CC2)[nH]n1)N1CCCN(c2nccs2)CC1 | -25.45%
O=C(NC1CC1)C1CN(Cc2ccc3c(c2)OCCO3)CCN1 (stereo not given) | -21.08%
CC1(C)CCN(S(=O)(=O)N2CCCC(c3cccc(C(=O)O)c3)C2)CC1 (stereo not given) | 0.9326%
O=C(c1cccc(-c2ncc[nH]2)c1)N1CC[C@H](CO)[C@@H](O)C1 | -2.343%
NC(=O)CN1CCCC(c2cncc(Nc3ncccn3)n2)C1 (stereo not given) | 117.4%
CCN(c1ccc(C(=O)NCc2cc[nH]n2)cc1)C(C)C | -0.1162%
O=C(NCc1cc[nH]n1)N1CCCCC(N2CCCC2)C1 (stereo not given) | 0.854%
Cc1nn(C)c(C)c1CCC(=O)N1CCN(CCn2cncn2)CC1 | 2.467%
CC(C)(C)c1oc(C(N)=O)cc1CN1CCCCC(N)C1 (stereo not given) | -6.99%
CC(C)N(C)Cc1ncn2c1CN(CC(=O)N(C)C)CCC2 | -4.555%
